Reference: PubChem BioAssay (NCI)
Several values for one entry are separate records, joined by “and”; a condition that tells them apart may be missing. Identical values can stand only once. About 79,000 compounds went through this panel and 15% of them were active in at least one assay; those are over-represented in the sample as a whole. A number with no mark means an inactive call. Activity calls are given as the source filed them. Rule as the data show it: active = growth inhibition above about 70%; inactive = the rest.

Tests used:
[1] = NCI Yeast Anticancer Drug Screen. Data for the rad52 strain (AID 147);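 also: 0% = growth of vehicle-treated control cultures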; settings: S. cerevisiae rad52 mutant growth inhibition, stronger effect = higher value
Procedure, shortened: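 Read-out: growth inhibition versus vehicle-treated controls. Cells were a DNA repair-deficient yeast strain treated with compounds.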

[2] = NCI Yeast Anticancer Drug Screen. Data for the wt1 strain (AID 149);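 also: 0% = growth of vehicle-treated wt1 cultures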; settings: S. cerevisiae wt1 strain (SPY 50644) growth inhibition, stronger effect = higher value
Procedure, shortened: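 Using yeast strain wt1, compound-induced growth inhibition was determined against vehicle-treated cultures.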

[3] = NCI Yeast Anticancer Drug Screen. Data for the mgt1 strain (AID 153); settings: S. cerevisiae mgt1 mutant growth inhibition, stronger effect = higher value
Procedure, shortened: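 mgt1 yeast grown with test compound; read-out is growth inhibition versus vehicle-treated cultures.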

[4] = NCI Yeast Anticancer Drug Screen. Data for the rad50 strain (AID 155);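 also: 0% = growth of vehicle-only cultures of the same strain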; settings: S. cerevisiae rad50 strain growth inhibition, stronger effect = higher value
Procedure, shortened: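 Relative growth inhibition (compound vs vehicle) was measured in yeast with a defined repair-gene alteration.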

[5] = NCI Yeast Anticancer Drug Screen. Data for the mec2-1 strain (AID 157); settings: S. cerevisiae mec2-1 strain, stronger effect = higher value
Procedure, shortened: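 Yeast mec2-1 mutant treated with compound. Readout: growth inhibition vs vehicle controls.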

[6] = NCI Yeast Anticancer Drug Screen. Data for the rad14 strain (AID 159);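 also: 0% = growth of vehicle-treated control cultures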; settings: S. cerevisiae rad14 strain growth inhibition, stronger effect = higher value
Procedure, shortened: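 Screen for anticancer potential: a yeast strain altered in DNA damage repair is grown with compound, and reduced growth is quantified against vehicle controls.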

[7] = NCI Yeast Anticancer Drug Screen. Data for the sgs1 mgt1 strain (AID 161);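 also: 0% = growth of cultures given vehicle only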; settings: S. cerevisiae sgs1 mgt1 strain, stronger effect = higher value
Procedure, shortened: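 Inhibition of yeast growth, normalised to vehicle-treated controls, is reported for a strain bearing genetic alterations in DNA damage repair.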

[8] = NCI Yeast Anticancer Drug Screen. Data for the CLN2oe strain (AID 163);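 also: 0% = growth of vehicle-only control cultures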; settings: S. cerevisiae CLN2oe strain, stronger effect = higher value
Procedure, shortened: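 Read-out: yeast growth inhibition, expressed relative to vehicle-only controls. The strain bears an engineered cell-cycle alteration.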

[9] = NCI Yeast Anticancer Drug Screen. Data for the cln2 rad14 strain (AID 165);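 also: 0% = growth equal to vehicle treated cultures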; settings: S. cerevisiae cln2 rad14 strain, stronger effect = higher value
Procedure, shortened: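 cln2 rad14 yeast strain; compound exposure; growth inhibition read vs vehicle controls.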

[10] = NCI Yeast Anticancer Drug Screen. Data for the bub3 strain (AID 167); settings: S. cerevisiae bub3 mutant strain, stronger effect = higher value
Procedure, shortened: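 Screening used yeast with an engineered genetic alteration affecting cell cycle control. Compound-exposed cultures were compared with vehicle cultures, and reduced growth was taken as inhibition.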

[11] = NCI Yeast Anticancer Drug Screen. Data for the wt2 strain (AID 169);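 also: 0% = growth of vehicle-treated yeast cultures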; settings: S. cerevisiae wt2 strain growth inhibition, stronger effect = higher value
Procedure, shortened: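 Read-out: growth inhibition versus vehicle-treated control cultures after compound exposure of the yeast strain.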

[12] = NCI Yeast Anticancer Drug Screen. Data for the mlh1 strain (AID 171);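 also: 0% = growth of vehicle-treated control cultures of the same strain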; settings: S. cerevisiae mlh1 strain growth inhibition, stronger effect = higher value
Procedure, shortened: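 Read-out: growth inhibition versus vehicle controls. Strain: engineered yeast with a defined DNA repair or cell cycle defect, compound-treated.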

[13] = NCI Yeast Anticancer Drug Screen. Data for the sgs1 strain (AID 173);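 also: 0% = growth of vehicle-only control cultures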; settings: S. cerevisiae sgs1 mutant, stronger effect = higher value
Procedure, shortened: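 Read-out: yeast growth inhibition relative to vehicle controls, following compound exposure of a strain with a defined DNA repair/cell cycle alteration.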

[14] = NCI Yeast Anticancer Drug Screen. Data for the mlh1 rad18 strain (AID 175); settings: S. cerevisiae mlh1 rad18 strain growth inhibition, stronger effect = higher value
Procedure, shortened: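 Yeast w/ defined DNA-repair lesions; compound exposure; growth vs vehicle controls → % inhibition.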

[15] = NCI Yeast Anticancer Drug Screen. Data for the rad18 strain (AID 177); settings: S. cerevisiae rad18 mutant growth inhibition, stronger effect = higher value
Procedure, shortened: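 Readout: growth inhibition vs vehicle controls. Cells: genetically altered yeast strain, DNA repair defect.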

[16] = NCI Yeast Anticancer Drug Screen. Data for the rad50EPP+ strain (AID 151);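 also: 0% = growth of vehicle-treated control cultures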; settings: S. cerevisiae rad50 mutant strain, stronger effect = higher value
Procedure, shortened: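 Growth inhibition read against vehicle controls in rad50EPP+ yeast, a strain altered in DNA damage repair, after compound exposure.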

[17] = at 5.0 µM (retest, dose inferred, filed as 0.5)
[18] = at 50.0 µM (retest, dose inferred, filed as 5.0)

Structure (SMILES): CSc1ccccc1[As](C)C
- growth inhibition ([1]; at 1.2 µM): 1%
- growth inhibition ([1]; at 3.7 µM): 16%
- growth inhibition ([1]; at 11.0 µM): 84% (active)
- growth inhibition ([1]; at 33.0 µM): 99% (active)
- growth inhibition ([1]; at 100.0 µM): 99% (active)
- growth inhibition ([2]; at 1.2 µM): -1%
- growth inhibition ([2]; at 3.7 µM): 15%
- growth inhibition ([2]; at 11.0 µM): 88% (active)
- growth inhibition ([2]; at 33.0 µM): 99% (active)
- growth inhibition ([2]; at 100.0 µM): 99% (active)
- growth inhibition ([3]; at 1.2 µM): -1%
- growth inhibition ([3]; at 3.7 µM): 16%
- growth inhibition ([3]; at 11.0 µM): 75% (active)
- growth inhibition ([3]; at 33.0 µM): 99% (active)
- growth inhibition ([3]; at 100.0 µM): 99% (active)
- growth inhibition ([4]; at 1.2 µM): 7%
- growth inhibition ([4]; at 3.7 µM): -15%
- growth inhibition [4, 17]: 96% (active)
- growth inhibition ([4]; at 11.0 µM): 86% (active)
- growth inhibition ([4]; at 33.0 µM): 98% (active)
- growth inhibition [4, 18]: 99% (active)
- growth inhibition ([4]; at 50.0 µM): 99.3% (active)
- growth inhibition ([4]; at 100.0 µM): 99% (active)
- growth inhibition ([5]; at 1.2 µM): 2%
- growth inhibition ([5]; at 3.7 µM): 24%
- growth inhibition [5, 17]: 90% (active)
- growth inhibition ([5]; at 11.0 µM): 92% (active)
- growth inhibition ([5]; at 33.0 µM): 99% (active)
- growth inhibition [5, 18]: 99% (active)
- growth inhibition ([5]; at 50.0 µM): 99.5% (active)
- growth inhibition ([5]; at 100.0 µM): 99% (active)
- growth inhibition ([6]; at 1.2 µM): 5%
- growth inhibition ([6]; at 3.7 µM): 26%
- growth inhibition ([6]; at 11.0 µM): 87% (active)
- growth inhibition ([6]; at 33.0 µM): 99% (active)
- growth inhibition ([6]; at 100.0 µM): 100% (active)
- growth inhibition [7, 17]: 97% (active)
- growth inhibition [7, 18]: 99% (active)
- growth inhibition ([7]; at 50.0 µM): 99.5% (active)
- growth inhibition ([8]; at 1.2 µM): -4%
- growth inhibition ([8]; at 3.7 µM): -1%
- growth inhibition ([8]; at 11.0 µM): 32%
- growth inhibition ([8]; at 33.0 µM): 99% (active)
- growth inhibition ([8]; at 100.0 µM): 98% (active)
- growth inhibition [9, 17]: 27%
- growth inhibition [9, 18]: 98% (active)
- growth inhibition ([9]; at 50.0 µM): 98.1% (active)
- growth inhibition ([10]; at 1.2 µM): -6%
- growth inhibition ([10]; at 3.7 µM): 13%
- growth inhibition [10, 17]: 1%
- growth inhibition ([10]; at 11.0 µM): 77% (active)
- growth inhibition ([10]; at 33.0 µM): 99% (active)
- growth inhibition [10, 18]: 50%
- growth inhibition ([10]; at 50.0 µM): 98.8% (active)
- growth inhibition ([10]; at 100.0 µM): 99% (active)
- growth inhibition ([11]; at 1.2 µM): -1%
- growth inhibition ([11]; at 3.7 µM): 21%
- growth inhibition ([11]; at 11.0 µM): 85% (active)
- growth inhibition ([11]; at 33.0 µM): 99% (active)
- growth inhibition ([11]; at 100.0 µM): 99% (active)
- growth inhibition ([12]; at 1.2 µM): 1%
- growth inhibition ([12]; at 3.7 µM): 20%
- growth inhibition ([12]; at 11.0 µM): 90% (active)
- growth inhibition ([12]; at 33.0 µM): 99% (active)
- growth inhibition ([12]; at 100.0 µM): 100% (active)
- growth inhibition ([13]; at 1.2 µM): 4%
- growth inhibition ([13]; at 3.7 µM): 34%
- growth inhibition ([13]; at 11.0 µM): 95% (active)
- growth inhibition ([13]; at 33.0 µM): 99% (active)
- growth inhibition ([13]; at 100.0 µM): 99% (active)
- growth inhibition [14, 17]: 97% (active)
- growth inhibition [14, 18]: 99% (active)
- growth inhibition ([14]; at 50.0 µM): 99.5% (active)
- growth inhibition ([15]; at 1.2 µM): 8%
- growth inhibition ([15]; at 3.7 µM): 43%
- growth inhibition ([15]; at 11.0 µM): 92% (active)
- growth inhibition ([15]; at 33.0 µM): 99% (active)
- growth inhibition ([15]; at 100.0 µM): 99% (active)

Structure (SMILES): N#CC(C#N)=Cc1ccc(C#N)cc1
- growth inhibition ([1]; at 1.2 µM): 0%
- growth inhibition ([1]; at 3.7 µM): -4%
- growth inhibition ([1]; at 11.0 µM): -1%
- growth inhibition ([1]; at 33.0 µM): 0%
- growth inhibition ([1]; at 100.0 µM): 11%
- growth inhibition ([2]; at 1.2 µM): -2%
- growth inhibition ([2]; at 3.7 µM): -2%
- growth inhibition ([2]; at 11.0 µM): -3%
- growth inhibition ([2]; at 33.0 µM): -2%
- growth inhibition ([2]; at 100.0 µM): 3%
- growth inhibition ([16]; at 1.2 µM): -2%
- growth inhibition ([16]; at 3.7 µM): -2%
- growth inhibition ([16]; at 11.0 µM): 0%
- growth inhibition ([16]; at 33.0 µM): 0%
- growth inhibition ([16]; at 100.0 µM): 0%
- growth inhibition ([3]; at 1.2 µM): -2%
- growth inhibition ([3]; at 3.7 µM): -2%
- growth inhibition ([3]; at 11.0 µM): 0%
- growth inhibition ([3]; at 33.0 µM): -3%
- growth inhibition ([3]; at 100.0 µM): 1%
- growth inhibition ([4]; at 1.2 µM): 1%
- growth inhibition ([4]; at 3.7 µM): -4%
- growth inhibition [4, 17]: -109%
- growth inhibition ([4]; at 11.0 µM): 2%
- growth inhibition ([4]; at 33.0 µM): 10%
- growth inhibition [4, 18]: 90% (active)
- growth inhibition ([4]; at 50.0 µM): -6.65% and 24.1%
- growth inhibition ([4]; at 100.0 µM): 9%
- growth inhibition ([5]; at 1.2 µM): 3%
- growth inhibition ([5]; at 3.7 µM): 0%
- growth inhibition [5, 17]: -47%
- growth inhibition ([5]; at 11.0 µM): 6%
- growth inhibition ([5]; at 33.0 µM): 3%
- growth inhibition [5, 18]: 15%
- growth inhibition ([5]; at 50.0 µM): -8.25% and 5.55%
- growth inhibition ([5]; at 100.0 µM): 7%
- growth inhibition [7, 17]: -56%
- growth inhibition [7, 18]: 62%
- growth inhibition ([7]; at 50.0 µM): -16.8% and -0.4%
- growth inhibition ([8]; at 1.2 µM): -4%
- growth inhibition ([8]; at 3.7 µM): -2%
- growth inhibition ([8]; at 11.0 µM): 1%
- growth inhibition ([8]; at 33.0 µM): 0%
- growth inhibition ([8]; at 100.0 µM): 11%
- growth inhibition [9, 17]: -60%
- growth inhibition [9, 18]: -7%
- growth inhibition ([9]; at 50.0 µM): 50.4% and 4.05%
- growth inhibition ([10]; at 1.2 µM): -4%
- growth inhibition ([10]; at 3.7 µM): -8%
- growth inhibition [10, 17]: -65%
- growth inhibition ([10]; at 11.0 µM): -7%
- growth inhibition ([10]; at 33.0 µM): -7%
- growth inhibition [10, 18]: 51%
- growth inhibition ([10]; at 50.0 µM): -0.75% and 31.1%
- growth inhibition ([10]; at 100.0 µM): 7%
- growth inhibition ([11]; at 1.2 µM): -1%
- growth inhibition ([11]; at 3.7 µM): -1%
- growth inhibition ([11]; at 11.0 µM): -1%
- growth inhibition ([11]; at 33.0 µM): 1%
- growth inhibition ([11]; at 100.0 µM): 5%
- growth inhibition ([12]; at 1.2 µM): 8%
- growth inhibition ([12]; at 3.7 µM): -4%
- growth inhibition ([12]; at 11.0 µM): -1%
- growth inhibition ([12]; at 33.0 µM): 1%
- growth inhibition ([12]; at 100.0 µM): 2%
- growth inhibition ([13]; at 1.2 µM): -1%
- growth inhibition ([13]; at 3.7 µM): -2%
- growth inhibition ([13]; at 11.0 µM): -2%
- growth inhibition ([13]; at 33.0 µM): -2%
- growth inhibition ([13]; at 100.0 µM): 14%
- growth inhibition [14, 17]: -109%
- growth inhibition [14, 18]: 76% (active)
- growth inhibition ([14]; at 50.0 µM): -24.6% and 16.7%
- growth inhibition ([15]; at 1.2 µM): -1%
- growth inhibition ([15]; at 3.7 µM): -1%
- growth inhibition ([15]; at 11.0 µM): -1%
- growth inhibition ([15]; at 33.0 µM): 0%
- growth inhibition ([15]; at 100.0 µM): 9%
